Bioassay records from PubChem.
An excerpt weighted towards active compounds, which were near 19% of everything screened.
Shiga toxin inh: Shiga toxin inhibition; Vero cells, Shiga toxin protein synthesis inhibition reporter; inhibition, % at 38.7 µM; 290,000 tested, 9.2% active; AID 2315; in the data active = inhibition mostly above about 28%, no sharp cut-off; inactive = mostly below about 43%; also: 0% is about no effect
Marburg entry inh: Marburg virus entry inhibition | Marburg virus pseudotyped entry inhibition, cell reporter | Potency, µM (doses to about 37.8 µM), for inactives: at the highest dose activity change, negative = inhibition, usual class: inhibitors | 300,000 tested, 1.8% active; calls by dose curve; tested in HEK293 cells; also: potency is read from the fitted curve at half-maximal effect; % is scaled to controls: 0 for no effect and ±100 for the full control effect
Lassa entry inh: blocks Lassa virus binding to or entry into cells | Lassa virus pseudotype entry inhibition, cell reporter | AID 540256 | 300,000 tested, 1.2% active | Potency, µM (top dose mostly 37.9 µM), without a hit: top-dose activity change, negative = inhibition, usual class: inhibitors; calls by dose curve; tested in HEK293 cells; also: potency is read from the fitted curve at half-maximal effect; % is scaled to controls: 0 for no effect and ±100 for the full control effect; nearly all actives have a fitted effect of over 50% in size
Pf growth 48h: inhibits P. falciparum growth in the first generation, 48 h. P. falciparum luciferase growth in erythrocytes, 48 h. Potency, µM (top dose mostly 28.7 µM), for the others: at the top dose activity change, negative = inhibition, hits mostly inhibitors. 310,000 tested, 5.9% active. AID 504832; also: potency is read from the fitted curve at half-maximal effect; % is scaled to controls: 0 for no effect and ±100 for the full control effect
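Cell-based growth assay: transgenic P. falciparum expressing firefly luciferase, cultured in red cells within RPMI 1640 containing 0.5% w/v Albumax, 24 mM bicarbonate and gentamycin. A drop in luciferase activity indicates inhibition.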
Pf growth 96h: P. falciparum growth inhibition at 96 hour, primary screen for plastid delayed-death inhibitors; P. falciparum luciferase reporter growth, 96 h; Potency, µM (top dose mostly 28.7 µM), without a hit: at the top dose activity change, negative = inhibition, usual class: inhibitors; 320,000 tested, 6.9% active; AID 504834; also: potency is read from the fitted curve at half-maximal effect; % is scaled to controls: 0 for no effect and ±100 for the full control effect
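Infected RBCs, 2% Hct / 0.05% parasitemia final; luciferase-reporter P. falciparum; cpd 96 h, 37 C, 5% CO2; luciferase detection reagent; luminescence.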
CHX counter: counter-screen for Shiga toxin inhibitors: cycloheximide protein synthesis inhibition; 300,000 tested, 12% active; cell reporter, cycloheximide protein synthesis inhibition counterscreen; max response, %; AID 2314; in the data active = max response mostly above about 13%, no sharp cut-off; inactive = mostly below about 14%; also: read at 38.3 µM for the half of the compounds with a filed dose; 0% is about no effect
* hit, by the source's call; ? = inconclusive; / = no result shown; ! = a repeat was not active; [ ] = another dose, or the depositor's remark. Unless noted, calls follow the shape of the dose curve; as a rule, active = well fitted inhibition curve with a large enough effect; inconclusive = small, poorly fitted or top-dose-only effect, or another doubt; inactive = no such curve, though single readings can be large or run the other way.

SMILES	Shiga toxin inh	Marburg entry inh	Lassa entry inh	Pf growth 48h	Pf growth 96h	CHX counter
CC(=O)Oc1ccccc1-c1nc(C)nc(N(C)C(C)=O)n1	38*	12%	3%	53%	/	12*
Cc1ccc(CC(CC(=O)O)C(=O)NCC23CC4CC(CC(C4)C2)C3)cc1 (stereo not drawn)	1	24%[46.1 µM]	6%	11%	4%	8
COc1ccc2nc3cc(Cl)ccc3c(Nc3cc(CN4CCCC4)c(O)c(CN4CCCC4)c3)c2n1	-1	/	/	0.052µM*	?	1
Cc1cc(=O)oc2cc(OCC#N)ccc12	-4	-2%	/	33%	-7%	5
Cc1cc(/C=C2\C(=O)NC(=O)N(Cc3ccccc3Cl)C2=O)c(C)n1-c1ccc(C(=O)O)cc1	3	-1%[46.1 µM]	29%	7%	1.9µM*	-3
O=C(Cn1c(=O)n(-c2cccc(Cl)c2)c(=O)c2sc3ccccc3c21)NC1CCCCC1	/	-11%[46.1 µM]	-21%[46.1 µM]	/	/	/
Cc1cc(NC(=O)CCSc2nc(-c3ccco3)cc(C(F)(F)F)n2)no1	-24	4%	-11%	-24%	/	-3
CC1(C)Cc2c(c(N3CCOCC3)nc3sc(C(=O)Nc4cccc(Cl)c4)c(N)c23)CO1	21	/	/	28%	26%	8
Nc1c(C(=O)N2CCCCCC2)oc2ccccc12	41	/	/	28%	59%	21*
COc1ccc(CNC(=O)C(c2ccco2)N(C(=O)c2ccccn2)c2ccccc2)cc1 (stereo not drawn)	84*	/	/	102%	?	38*
O=C(Nc1ccc(F)cc1F)c1csc(-c2ccncc2)n1	15	?	?	-9%	30%	27*
Nc1nc(N)c2nc(CNc3ccc(C(=O)NC(CCC(=O)O)C(=O)O)cc3)cnc2n1 (stereo not drawn)	/	0.022µM*!	?	?	?	/
CCC(=O)Nc1cccc(C(=O)/C=C/c2cccs2)c1	85*	/	/	?	?	37*
COC(=O)[C@@]1(Cc2ccc(F)cc2)[C@H]2c3cc(C(=O)N(C)C)n(Cc4ccc(OC(F)(F)F)cc4)c3C[C@H]2CN1C(=O)c1ccccc1	-8	?	?	1.9µM*	2.3µM*	-2
Cc1ccc(C(c2nnnn2CCc2ccccc2)N2CCC(C)CC2)cc1 (stereo not drawn)	21	?	?	7.4µM*	1%	15*
Cc1ccc(NC(=O)c2cnn3c2NC(c2ccccc2)=CC3c2ccccc2)cc1 (stereo not drawn)	/	/	-15%[46.1 µM]	/	/	/
COc1ccc(C=C2C(=O)c3ccccc3C2=O)cc1O	115*	26%[46.1 µM]	0%[46.1 µM]	2%	12µM*	38*
CCOC(=O)C1CCN(C(=O)Nc2cccc(Cl)c2)CC1	23	?	-11%	17%	26%	7
CCCNC(=O)c1sc2c(c1C(=O)Nc1ccccn1)CCCC2	13	?	-18%	-22%	?	-2
CC1CCN(S(=O)(=O)c2cccc(C(=O)NCC3CCCO3)c2)CC1 (stereo not drawn)	-3	29%[46.1 µM]	6.3µM*	5%	?	-1
O=C(Cn1cnc2ccccc2c1=O)Nc1ccc(S(=O)(=O)N2CCCC2)cc1	1	-22%[46.1 µM]	-16%	-16%	-18%	1
O=C(CN1CCCc2ccccc21)N/N=C/c1ccc(O)cc1O	71*	?	?	71%	9%	26*
Cc1nn(-c2ccccc2)c(Cl)c1CN(C(=O)CCl)c1cccc2ccccc12	-5	?	?	3.7µM*	?	12*
Cc1sc2ncnc(N3CCC(C(=O)NNC(=O)COc4ccccc4Cl)CC3)c2c1C	/	?	5%	12µM*	?	/
CCCCOC(=O)CCc1nc2ccccc2[nH]c1=O	-10	1%	21%	/	-9%	-3
SMILES	Shiga toxin inh	Marburg entry inh	Lassa entry inh	Pf growth 48h	Pf growth 96h	CHX counter
COc1ccc(/C=C/C(=O)c2ccc(NC(=O)c3cccs3)cc2)cc1OC	70*	?	?	?	-12%	22*
CCOC(=O)Cn1nc(C)c(NC(=O)COc2ccc(Cl)cc2C)c1C	/	-21%[46.1 µM]	-7%[46.1 µM]	/	/	/
CN(C)c1ccc(C2CC(=O)C=C(Nc3ccccc3N)C2)cc1 (stereo not drawn)	68*	?	-2%[46.1 µM]	32%	28%	40*
Cc1cc(C(=O)N/N=C2\CC(=O)CC(C)(C)C2)c(C)n1-c1ccccc1	89*	2.9µM*	20%	?	?	87*
COc1cccc(/C(O)=C2/C(=O)C(=O)N(CCN(C)C)C2c2ccc(Br)cc2)c1 (stereo not drawn)	18	0%[46.1 µM]	1%	7%	69%	-3
CC1CCC(NC(=O)c2ccc3nc[nH]c3c2)CC1 (stereo not drawn)	47*	19%	0%	42%	56%	41*
CC1CC(C)CN(C(=O)CN2C(=O)NC3(CCCCCC3)C2=O)C1 (stereo not drawn)	/	-11%[46.1 µM]	-1%[46.1 µM]	/	/	/
Cc1cc(NC(=O)COc2ccccc2C)no1	110*	15%	-10%	175%	-27%	46*
O=C(CSc1nc2cc(S(=O)(=O)N3CCOCC3)ccc2o1)NC1CCCc2ccccc21 (stereo not drawn)	18	?	16%	9.3µM*	?	0
CCOc1ccc(C(=O)Nc2ccc(N3CCN(C)CC3)cc2)cc1Br	18	11µM*	6%	?	/	10
Cc1cccc(N2CC(C(=O)OCC(=O)Nc3sccc3C(N)=O)CC2=O)c1C (stereo not drawn)	/	1%[46.1 µM]	5%[46.1 µM]	/	/	/
COc1cccc(COc2ccc3c(C)cc(=O)oc3c2)c1	79*	?	?	116%	244%	31*
Cc1ccnc(SCC(=O)Nc2oc(-c3ccccc3)c(-c3ccccc3)c2C#N)n1	-9	-15%	-22%	?	-1%	-1
Cc1ccc(CN2CC(C(=O)N(CC(C)C)c3c(N)n(Cc4ccccc4)c(=O)[nH]c3=O)CC2=O)cc1 (stereo not drawn)	/	1%	1%	/	/	/
CSc1ccccc1NC(=O)c1ccccc1N(C)S(C)(=O)=O	-16	-1%	-8%	-1%	11%	7
CCn1c(SCC(=O)c2ccc(Cl)cc2)nnc1C(C)C	116*	21%	3%	32%	?	34*
Cc1ccc(NC(=O)c2ccncc2)cc1[N+](=O)[O-]	16	23%	23%	16%	-71%	19*
COc1ccc(SC[C@H](Cc2ccccc2)N2CC[C@@H](NC(=O)OCc3ccccc3)CCC2=O)cc1	/	/	/	7.4µM*	?	/
OCC#Cc1ncc(C(F)(F)F)cc1Cl	18	-9%	-24%	-5%	0%	2
Fc1ccc(-c2cn3ccccc3n2)cc1	77	/	/	173%	-8%	34*
CS(=O)(=O)N(CC(=O)Nc1c(F)cccc1F)Cc1ccccc1	5	/	/	-11%	-29%	3
CCN(CC)S(=O)(=O)c1cc(NC(=O)COC(=O)CCC(=O)c2ccc(F)cc2)ccc1C	-4	19%	?	-5%	-14%	-2
COC(=O)C1=C(c2ccc(S(C)(=O)=O)cc2)C[C@@H]2CC[C@H]1N2C	/	/	/	-10%	50%	/
COc1ccccc1/C=C/C=N/NC(=O)c1cnccn1	64*	9%[46.1 µM]	5%	27%	?	35*
Cc1cccc(NC(=O)CSCC(=O)N2CCCc3ccccc32)c1	/	0%	12%	-13%	?	/
CCOC(=O)C1CCCN(C(=O)c2cn(CC(C)C)c(=O)c3cc(OC)c(OC)cc23)C1 (stereo not drawn)	-2	-10%	3%	?	26%	0
CCOC(=O)c1cccc(NC(=O)CCS(=O)(=O)c2cccs2)c1	10	?	-8%	-20%	?	-5
Cc1cccc(C(=O)NCC(=O)OCc2cc(=O)n3nc(C4CCCCC4)sc3n2)c1	/	/	6%[46.1 µM]	/	/	/
COc1ccc(C(=O)/C=C/c2ccc(N3CCCCC3)c([N+](=O)[O-])c2)c(OC)c1	-6	4%	?	?	?	4
